High-throughput results (PubChem)
The list is not random: actives were taken first. Their share in the collection is about 7.4%.
Rab9 promoter act = qHTS Assay for Rab9 Promoter Activators. Huh7 Rab9 promoter-luciferase reporter, luminescence, 24 h. Potency, µM (series often up to 9.22 µM), most hits filed as activators. 2.8% of 320,000 active; further: nearly all actives have a fitted effect of over 60% in size
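Using Huh7 cells stably transfected with Rab9 promoter–luciferase, compounds were incubated 24 h at 37 °C, 5% CO2; luciferase luminescence was read 10 min after reagent addition.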
ELG1 genotoxic = qHTS screen for small molecules that induce genotoxicity in human embryonic kidney (HEK293T) cells expressing luciferase-tagged ELG1 | HEK293T ELG1-luciferase reporter, luminescence, 16 h | Potency, µM (highest dose often 46 µM), usual class: activators | 1.3% of 330,000 active; further: nearly all actives have a fitted effect of over 60% in size
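Step 1: seed 2,000 HEK293T ELG1-luciferase cells per well. Step 2: add compound or DMSO, incubate 16 hr at 37 °C. Step 3: ONE-Glo, 30 min at room temperature, read luminescence.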
FLuc modulator = qHTS profiling assay for firefly luciferase inhibitor/activator using purifed enzyme and Km concentrations of substrates (counterscreen for miR-21 project). purified FLuc, Km substrates, luminescence inhibition. Potency, µM (highest dose often 57.5 µM), most hits filed as inhibitors. 6.9% of 360,000 active; further: nearly all actives have a fitted effect of over 55% in size
Target sequence (P08659 whole entry, looked up): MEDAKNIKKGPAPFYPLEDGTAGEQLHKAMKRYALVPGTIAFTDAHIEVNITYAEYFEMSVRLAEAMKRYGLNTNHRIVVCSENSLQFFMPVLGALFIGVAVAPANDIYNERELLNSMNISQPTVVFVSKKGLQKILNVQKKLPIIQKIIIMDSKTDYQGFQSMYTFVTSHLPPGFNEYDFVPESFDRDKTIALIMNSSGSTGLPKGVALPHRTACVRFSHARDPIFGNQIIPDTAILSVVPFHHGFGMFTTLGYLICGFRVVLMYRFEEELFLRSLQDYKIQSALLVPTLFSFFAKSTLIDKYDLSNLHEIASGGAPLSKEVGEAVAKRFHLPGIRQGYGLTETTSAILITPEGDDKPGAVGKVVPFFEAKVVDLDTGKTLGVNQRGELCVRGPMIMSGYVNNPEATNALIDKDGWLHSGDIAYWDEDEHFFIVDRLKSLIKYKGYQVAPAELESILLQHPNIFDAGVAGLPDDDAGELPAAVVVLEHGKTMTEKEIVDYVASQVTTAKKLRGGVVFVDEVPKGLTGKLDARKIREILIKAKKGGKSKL
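Biochemical qHTS of compounds, final roughly 60 µM downward over six points, against 10 nM purified firefly luciferase using Km concentrations of substrates (10 uM D-luciferin, 10 uM ATP) in Tris acetate pH 7.5 buffer; luminescence output.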
SMN2 splice enh = qHTS Assay for Enhancers of SMN2 Splice Variant Expression; HEK293 SMN2-luciferase splicing reporter, luminescence, 30-36 h; 2.8% of 210,000 active; AID 1458, 2008; Potency, µM (highest dose often 46.1 µM), usual class: activators; further: nearly all actives have a fitted effect of over 55% in size
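qHTS luciferase splicing reporter: luminescence rises when SMN2 exon 7 is included in transfected HEK293 cells. Compound exposure lasted 30-36 h at 37C, with 4.5 mM final sodium butyrate as control, followed by a ONE-Glo read.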
NPC1 prom act = qHTS Assay for NPC1 Promoter Activators; Huh7 NPC1 promoter luciferase reporter, 24 h; Potency, µM (highest dose often 9.22 µM), most hits filed as activators; 2.4% of 320,000 active; further: nearly all actives have a fitted effect of over 60% in size
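Huh7 reporter cells (NPC1 promoter driving luciferase) are dosed with compound for 24 h at 37 °C, 5% CO2; luciferase detection reagent is then added and luminescence measured after 10 min at ambient temperature.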
Numbers stand for hits; . = inactive; ? = inconclusive; / = no result given; [ ] = dose if it differs, or a comment. The call rests on the fitted dose curve; in most records, active means well fitted curve in the direction sought with a large enough effect; inconclusive means small, poorly fitted or top-dose-only effect, or another doubt; inactive means no such curve, though single readings can be large; an effect the other way counts as inactive or inconclusive.

SMILES	Rab9 promoter act	ELG1 genotoxic	FLuc modulator	SMN2 splice enh	NPC1 prom act
O=C(N/N=C/c1ccsc1)c1ccc2ccccc2n1	?	.	21µM	.	.
COc1ccccc1NS(=O)(=O)c1cccc(C(=O)N/N=C/c2ccc3c(c2)OCCO3)c1	.	.	10.7µM	.	.
Cc1ccc(NC(=O)c2ccc3c(c2)OCCO3)cc1C	0.32µM	?	0.27µM	/	0.63µM
C/C(=C\c1ccccc1)C(=O)n1nnc2ccccc21	.	.	19µM	.	.
O=c1oc2cc(Cl)ccc2n1CSc1nc2ccccc2s1	?	15µM	8.5µM	.	?
Nc1ccccc1Oc1c(F)c(F)c(Oc2ccccc2N)c(F)c1F	.	.	.	/	.
COc1cccc(C(=O)Oc2ccccc2/C=C\C(=O)c2cc3ccccc3o2)c1	?	.	?	.	2.82µM
CCc1ccc2oc(-c3ccc(OC)cc3)cc(=Nc3cccc(C(=O)O)c3)c2c1	3.16µM	4.11µM	5.36µM	?	?
O=C(CSc1nnc(-c2ccccc2)c(-c2ccccc2)n1)NC1CCCCC1	/	/	.	/	/
Cc1ccc(-c2noc(CSc3nnc(C)n3-c3ccc(C)cc3)n2)cc1	/	/	.	.	/
O=C(Nc1ccc2c(c1)OCO2)C1COc2ccccc2O1 (stereo unspecified)	2.8µM	?	17µM	?	?
CC(=O)c1ccc(NC(=O)c2sc(-n3nc(C)c(Cc4ccc5c(c4)OCO5)c3C)nc2C)cc1	/	/	.	/	/
Cc1cc(C(=O)COC(=O)CNC(=O)c2ccc(Cl)c(Cl)c2)c(C)n1Cc1ccco1	.	.	.	.	.
COc1ccc(-c2noc(C3CCCN(C(=O)c4ccccc4)C3)n2)cc1 (stereo unspecified)	.	.	19µM	/	.
Cc1ccc2c(CN(C)Cc3ccccc3)cc(=O)oc2c1C	?	.	15.1µM	/	?
O=C(NNC(=O)c1cccc2ccccc12)c1ccc(-c2ccccc2)cc1	.	.	.	.	.
O=C(Nc1cc(S(=O)(=O)N2CCOCC2)ccc1Cl)c1cc2ccccc2o1	.	.	/	/	.
C[n+]1cc[nH]c1SCC(=O)c1ccc(Cl)cc1	?	?	/	?	.
CN(C)CCCn1c2c(c(SCC(=O)Nc3cccc4ccccc34)nc1=O)CCCC2	.	.	.	/	.
CN(C)CCCN(C(=O)c1ccco1)c1nc(-c2ccc(Cl)cc2)cs1	.	.	.	/	.
Cc1ccc(Oc2ccc(C(=O)NCc3ccncc3)cc2)cc1	.	.	.	.	.
Cc1ccc(C(=O)Nc2ccc(Cl)cc2C)c(Cl)c1	3.2µM	2.9µM	1.7µM	10µM	0.89µM
Cc1nc2ccccn2c1C(=O)N/N=C/c1cc(C)n(-c2ccc(Br)cc2)c1C	.	.	12µM	.	.
O=C(Nc1cccc(NC(=O)c2ccc(-c3ccc(Br)cc3)o2)c1)c1ccccc1	.	.	2.69µM	.	.
NS(=O)(=O)c1ccc(NC(=S)N2CCC(Cc3ccccc3)CC2)cc1	.	.	?	/	.
SMILES	Rab9 promoter act	ELG1 genotoxic	FLuc modulator	SMN2 splice enh	NPC1 prom act
CCOc1ccc(C(=O)NCC(=O)NNC(=O)c2ccco2)cc1OCC	/	.	/	/	/
Cc1ccc(-n2c(=O)c3ccc(C(=O)NCc4ccccc4Cl)cc3n(CC(=O)Nc3ccc(C)cc3C)c2=O)cc1	/	/	.	.	/
Clc1ccc(-n2ncc3c(NC4CCCC4)ncnc32)cc1	/	/	0.85µM	/	/
Cc1ccc2c(ccn3cc4c(c(=O)n(C)c(=O)n4C)c23)c1	.	?	2.69µM	.	.
Cc1cccc(C(=O)N/N=C/c2ccc(OCC(=O)N3CCCCC3)cc2)c1	.	.	15µM	.	.
CN(C)C(=O)c1ccc(NC(=O)COC(=O)/C=C/c2cccs2)cc1	.	.	.	/	.
O=C(O)CCCCCNC(=O)Nc1ccc2c(c1)OCCO2	.	.	9.5µM	/	.
CCOC(=O)C1CCN(C(=O)/C=C/c2ccc(OC)cc2)CC1	0.32µM	4.1µM	7.6µM	6.3µM	0.71µM
O=C(/C=C/c1cccs1)Nc1ccncc1	.	.	13µM	.	.
O=C(NCc1nc2ccccc2[nH]1)C1=C[C@@H](C2CCCCC2)C[C@@H](OCCCCO)O1	.	.	.	/	.
Cc1c(C(=O)NC2=NCCS2)oc2ccccc12	?	?	3µM	2.8µM	?
O=C(N/N=C1\C/C(=N\NC(=O)c2ccncc2)c2ccccc21)c1ccncc1	.	.	4.78µM	/	.
